What all share (test): NCI-60 one-dose screen, 48 h (100 = growth as untreated, 0 = no growth, -100 = all killed)
What all share (details): 10 µM unless noted

In assay [1] the test system is NCI-H23 lung.
For assay [2], the system named is NCI-H226 lung.
For assay [3], the system named is NCI-H322M lung.
The subject of assay [4] is HOP-62 NSCLC.
Assay [5] relates to NCI-H460 lung.
For assay [6], the system named is HOP-92 NSCLC.
In assay [7] the test system is NCI-H522 lung.
The test system of assay [8] is A549/ATCC NSCLC.
Assay [9] deals with 786-0 renal.
The test system of assay [10] is COLO 205 colon.

Compounds without any hit were thinned out: in the full panel of roughly 83,000, 20% have a hit.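 Each cell line was grown in a 96-well plate and treated with one concentration of compound for 48 hours. Values below 10 were considered active.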 Unmarked numbers belong to inactive results. Activity calls are given as the source filed them.

On to `O=C(CCl)N(c1ccccc1)c1ccccc1`, for which the growth in [1] was 98.1%; in assay [2], 102%; in [3] it was 95%; in assay [4] it was 105%; in assay [5] it was 111%; in assay [6] it was 78.5%. The growth in assay [7] was -29.7% (active); in assay [8], 103%; in assay [9], 108%; in assay [10], 111%.

With `CC(=O)c1ccc2c(c1)CCc1ccccc1-2`, the growth in assay [1] was 107%; in assay [2] it was 94.7%; in assay [3], 116%; in assay [4], 88.5%; in assay [5], 107%; in [6], 95.3%. For the same compound, the growth is 110% in [7], 91% in assay [8], 83.7% in [9] and 110% in assay [10].

As for `CCN(CC)CC(O)c1cc(-c2ccc(Cl)cc2)nc2cc(Cl)ccc12` (stereo not given), the growth in assay [1] was 70.8%; in assay [2], 78.5%; in [3] it was 79.2%; in assay [4], 54.6%; in [5], -0.34% (active); in assay [6], 19.3%. Also, the growth was -70.4% (active) in assay [7], 14.6% in assay [8], 46.3% in assay [9] and -73% (active) in assay [10].

In the case of `N#C/C(=N\Nc1ccc(Cl)cc1)C(=O)C1CC1`, the growth in assay [1] was 42.4%; in assay [2], 69.9%; in [3], 82.1%; in [4] it was 41.9%; in [5], 44.9%; in assay [6], 20%. The growth in assay [7] is 35.5%; in assay [8], 40.9%; in [9], 39.6%; in assay [10] it was 60.4%.

With `CCCCOS(=O)(=O)c1ccccc1`, the growth in assay [1] was 104%; in assay [2], 97.9%; in assay [3] it was 98%; in [4], 96.9%; in [5] it was 115%; in assay [6], 122%. Moreover, the growth was 111% in assay [7], 116% in assay [8], 101% in [9] and 134% in [10].

Regarding `O=[N+]([O-])c1ccc(Oc2ccccc2Cl)c([N+](=O)[O-])c1`, the growth in assay [1] was 73.9%; in assay [2] it was 83.8%; in [3], 97.8%; in assay [4], 99.4%; in assay [5] it was 105%; in assay [6], 83.7%. Also, the growth in assay [7] is 73.8%; in assay [8], 92.7%; in assay [9], 83.7%; in [10] it was 112%.

In the case of `O=C(CCl)N1c2ccccc2Sc2c1ccc1ccccc21`, the growth in assay [1] was 48.6%; in assay [2], 68.1%; in [3], 106%; in [4], 90.6%; in assay [5], 81.7%; in assay [6], 64.6%. Also, the growth in assay [7] is -79.2% (active); in assay [8], 95.2%; in [9] it was 88.9%; in [10], 65.7%.

`CC(C)N=C(N)/N=C(\N)Nc1ccc2ccc3ccccc3c2c1`: the growth in assay [1] is -88.1% (active); in assay [2], -67.6% (active); in assay [3], -89.9% (active); in [4], -84.5% (active); in assay [5], -58.1% (active); in assay [6], -68.6% (active). Also, the growth in [7] is -84.8% (active); in assay [8] it was -65.2% (active); in assay [9], -70.1% (active); in assay [10] it was -92% (active).

Consider `Cc1ccc(/C=C2\CNC/C(=C\c3ccc(C)cc3)C2=O)cc1`, for which the growth in assay [1] is 2.76% (active); in [2], -63.2% (active); in [3], 22.9%; in assay [4], 4.5% (active); in [5], -47.1% (active); in [6], 11%. Also, the growth is -54% (active) in assay [7], -53.7% (active) in [8], -71.5% (active) in [9] and -70.5% (active) in assay [10].

For `COC1CC(C)C(OC)c2cc(O)cc(c2O)NC(=O)/C(C)=C/C=C\C(C)C(OC(N)=O)/C(C)=C\C(C)C1OC` (stereo not given), the growth is 39.4% in [1]; 47.8% in assay [2]; 54.1% in assay [3]; 37.9% in [4]; 9.42% (active) in assay [5]; 11.4% in assay [6]. Besides, the growth is -67.4% (active) in assay [7], 13.3% in assay [8], 31.3% in [9] and -0.179% (active) in assay [10].

Regarding `CCCCCCN(CCCCCC)CCCNc1nccc2ccccc12`, the growth in assay [1] is 12%; in [2], 42.9%; in assay [3], 28.7%; in [4], 64.3%; in assay [5], 3.2% (active); in [6], -14.6% (active). In addition, the growth is 4.1% (active) in assay [7], 14.3% in [8], 5.89% (active) in assay [9] and -66% (active) in assay [10].

In the case of `CC(C)Nc1ccc(Nc2ccc(NC(C)C)cc2)cc1`, the growth was 25.9% in [1]; 51.8% in [2]; 84.6% in assay [3]; 76.4% in [4]; 24.7% in assay [5]; 72.6% in [6]. The growth is 35.2% in assay [7], 40.9% in assay [8], 66% in [9] and 25.8% in [10].

Regarding `Oc1c(Cl)cc(Cl)cc1C=NCC1CCC(CN=Cc2cc(Cl)cc(Cl)c2O)CC1` (stereo not given), the growth was 102% in [1]; 97% in assay [2]; 75.5% in assay [3]; 95.1% in assay [4]; 108% in assay [5]; 76.6% in assay [6]. In addition, the growth in [7] is 91.6%; in [8] it was 106%; in [9] it was 96.7%; in assay [10], 112%.

For the compound `CCOC(=O)C1(C)CCCC1N` (stereo not given), the growth in assay [1] is 102%; in assay [2] it was 99.1%; in assay [3], 101%; in assay [4], 109%; in assay [5], 109%; in [6], -14.2% (active). Besides, the growth in [7] is 102%; in [8], 110%; in assay [9], 103%; in [10], 131%.

Take `N#CCc1cccc2ccccc12`: the growth in assay [1] was 109%; in assay [2], 100%; in [3] it was 106%; in [4], 109%; in assay [5] it was 108%; in assay [6], 87.2%. The growth is 91.6% in assay [7], 103% in [8], 109% in assay [9] and 115% in assay [10].

Turning to `O=[N+]([O-])c1ccc(C(Br)c2ccc([N+](=O)[O-])cc2)cc1`, the growth in assay [1] is 79.5%; in assay [2], 99.6%; in [3], 114%; in [4] it was 105%; in assay [5], 102%; in [6] it was 86.1%. Also, the growth in [7] was -40.3% (active); in [8], 100%; in assay [9], 108%; in assay [10] it was 88.3%.

`c1ccc(-c2cccc(-c3ccccn3)n2)nc1`: the growth in assay [1] was 21.3%; in assay [2], 4.69% (active); in assay [3], 26.9%; in assay [4] it was 7.3% (active); in assay [5] it was 3.53% (active); in assay [6] it was 42.4%. The growth in [7] was 18.3%; in [8] it was 9.52% (active); in assay [9], 16.2%; in assay [10], 4.26% (active).

With `N=C(N)Sc1cccc[n+]1[O-]`, the growth is 55.6% in assay [1]; 78.7% in assay [2]; 68.9% in [3]; 79% in assay [4]; 21.8% in assay [5]; 104% in assay [6]. Besides, the growth was 37% in [7], 54.5% in [8], 76.7% in [9] and 39.8% in [10].

As for `CN1CSC(=S)N(Cc2ccccc2)C1`, the growth in assay [1] was 83.9%; in assay [2], 104%; in [3] it was 102%; in assay [4] it was 108%; in assay [5] it was 108%; in [6], 69.4%. The growth was -25.6% (active) in [7], 107% in assay [8], 100% in [9] and 113% in [10].

As to `c1ccc(-c2cc3cc4ccccc4cn3c2)cc1`, the growth in assay [1] was 89.3%; in assay [2], 73.1%; in assay [3], 99.6%; in assay [4] it was 78.7%; in assay [5], 88.3%; in assay [6] it was 76.5%. The growth is 79.4% in [7], 89.9% in assay [8], 102% in assay [9] and 95.1% in [10].

For the compound `CN(C)c1ccc2cc3c(cc2c1)Oc1ccccc1N3.[Cl][Zn][Cl]`, the growth was 78.7% in [1]; 91.2% in assay [2]; 84.7% in [3]; 105% in assay [4]; 96.8% in [5]; 98.8% in assay [6]. Also, the growth in assay [7] was -7.15% (active); in assay [8], 91.8%; in [9], 104%; in assay [10] it was 19.2%.

For the compound `COc1ccc2c(c1OC)OCC(CN(C)C)C2=O` (stereo not given), the growth in [1] is 104%; in [2], 97.6%; in [3], 111%; in [4], 100%; in assay [5], 122%; in [6] it was 52.1%. Also, the growth in assay [7] is -81% (active); in [8], 98.9%; in [9] it was 92.7%; in assay [10], -75.2% (active).

`CCCCN(CCCC)CCCCCCCCCCO`: the growth in [1] is 97%; in [2] it was 105%; in [3], 95.1%; in assay [4], 104%; in assay [5] it was 110%; in assay [6], 129%. Moreover, the growth is 75.9% in assay [7], 115% in assay [8], 92.1% in assay [9] and 106% in assay [10].

Take `CCOc1ccc(C(C[N+](=O)[O-])Sc2ccccc2N)cc1` (stereo not given): the growth in [1] was 10.2%; in assay [2], 78.6%; in assay [3], 88.2%; in assay [4], 92.1%; in [5], 58.9%; in assay [6] it was 82.7%. Also, the growth in [7] is 85.3%; in assay [8], 62.9%; in assay [9], -63.2% (active); in assay [10], 10.1%.

As for `Oc1ccc2c(c1)CCc1ccccc1-2`, the growth in assay [1] is 108%; in assay [2] it was 93.5%; in assay [3], 110%; in [4], 83.3%; in assay [5], 106%; in assay [6], 97.4%. The growth was 100% in assay [7], 98.1% in assay [8], 88.1% in [9] and 106% in assay [10].

On to `CCOC(=O)c1c(C)[nH]c2ccc(O)cc12`, for which the growth in assay [1] was 103%; in assay [2] it was 94.3%; in assay [3] it was 99.7%; in [4], 107%; in assay [5], 98.3%; in assay [6], 103%. In addition, the growth was 52.7% in assay [7], 95.7% in assay [8], 100% in [9] and 113% in assay [10].

Regarding `CCCCCCCCCCCC1=NCCCN1CCCC`, the growth in assay [1] was 94.2%; in assay [2] it was 103%; in assay [3], 98.1%; in assay [4] it was 94.6%; in assay [5], 101%; in assay [6], 74.8%. In addition, the growth in [7] is 97.6%; in assay [8] it was 97.6%; in assay [9], 99.1%; in [10] it was 98%.

Turning to `CCC1C[N+]2=C(c3cc(OC)c(OC)cc3CC2)c2c1cc1n2CCc2cc(OC)c(OC)cc2-1` (stereo not given), the growth is 43% in assay [1]; 65.7% in [2]; 98.6% in assay [3]; 55.9% in assay [4]; 21.5% in [5]; -2.62% (active) in [6]. Besides, the growth in assay [7] was 17%; in assay [8], 56.9%; in [9], 66.3%; in assay [10], -35.4% (active).

The values are drawn from PubChem BioAssay (NCI).
